The results in this text go back to PubChem BioAssay AID720504 (National Center for Advancing Translational Sciences (NCATS), 2013).

Molecules are shown by their SMILES. The whole screen tested about 360,000 compounds, of which about 10,000 (2.8%) were called active. Roughly 4% stayed inconclusive and do not appear here. Calls come from the whole dose curve; as a rule, active = well fitted inhibition curve with a large enough effect; inconclusive = small, poorly fitted or top-dose-only effect; inactive = flat fitted curve, though single readings scatter. The list comes from a sample in which actives are over-represented; it also holds similar structures and randomly drawn compounds.
% is set by controls: 0 for no effect and ±100 for the full control effect; potency is the fitted concentration of half-maximal effect.

For this experiment, the target named is Serine/threonine-protein kinase PLK1 (Homo sapiens) (UniProt P53350). Put plainly: qHTS for Inhibitors of PLK1-PDB (polo-like kinase 1 - polo-box domain): Primary Screen. For max response, negative = inhibition: series mostly up to about 57 µM. Note: nearly all actives have a fitted effect of over 65% in size. The settings on record: Plk1 PBD binding of FITC phosphopeptide, fluorescence polarization. In general terms: qHTS replaces the single test concentration by a dilution series.
Chain of Serine/threonine-protein kinase PLK1 (Homo sapiens) (P53350 whole entry, looked up, the tested form may be a part): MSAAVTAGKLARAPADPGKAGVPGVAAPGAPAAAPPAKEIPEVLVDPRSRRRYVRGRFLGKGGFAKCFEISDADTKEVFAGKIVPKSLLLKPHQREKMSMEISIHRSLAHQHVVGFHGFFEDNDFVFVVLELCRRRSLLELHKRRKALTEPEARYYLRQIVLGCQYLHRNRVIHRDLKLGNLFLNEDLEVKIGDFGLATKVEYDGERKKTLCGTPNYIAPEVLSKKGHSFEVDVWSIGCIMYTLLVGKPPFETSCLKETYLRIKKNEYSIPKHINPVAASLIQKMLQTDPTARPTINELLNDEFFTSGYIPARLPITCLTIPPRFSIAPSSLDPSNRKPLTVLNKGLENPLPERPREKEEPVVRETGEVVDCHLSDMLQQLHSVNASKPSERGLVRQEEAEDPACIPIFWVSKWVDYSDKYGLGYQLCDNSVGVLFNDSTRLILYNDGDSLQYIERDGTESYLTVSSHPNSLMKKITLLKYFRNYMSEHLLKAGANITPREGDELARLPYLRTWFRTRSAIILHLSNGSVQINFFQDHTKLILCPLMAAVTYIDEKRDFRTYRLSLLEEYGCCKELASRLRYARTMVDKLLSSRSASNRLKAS
For `CC(=O)OCC(C)n1c(=O)c2ccccc2n1C(C)=O` (configuration not stated), the max response, negative = inhibition was 1.28% (inactive).

As for `CN1CCn2cnc(C(=O)NCC(=O)OC(C)(C)C)c2C1=O`, the max response, negative = inhibition was -1.56% (inactive).

For `CCCNC(=O)C1(C)CCN(C(=O)c2ccccc2OC(F)(F)F)C1` (configuration not stated), the max response, negative = inhibition was 1.6% (inactive).

With `CC(=O)c1cccc(-c2cnc3c(NC=O)cc(-c4ccc(N(C)C)cc4)cn23)c1`, the max response, negative = inhibition is -10.2% (inactive).

For the compound `Cc1cccc(CN2CCN(C3CN(Cc4ccccc4)S(=O)(=O)C3)CC2)c1` (configuration not stated), the max response, negative = inhibition was 2.44% (inactive).

For `O=C(C1CCN(S(=O)(=O)c2cnc[nH]2)CC1)N1CCN(Cc2ccc3c(c2)OCO3)CC1`, the Potency was 2.99 µM (active).

As to `CC1(C)OC(=O)C2=C(C[C@@H](C3CCCCC3)O[C@@H]2c2ccc(Cl)cc2)O1`, the max response, negative = inhibition was -3.8% (inactive).

Take `COc1ccc(OCc2n[nH]c(=S)n2N)cc1`: the Potency is 3.77 µM (active).

On to `CC(C)Oc1ccc(CC(=O)NNC(=S)Nc2ccc(Br)cc2)cc1`, for which the Potency is 13.4 µM (active).

As to `COc1ccc(C(=O)NCC[N+](C)(C)C)cc1`, the max response, negative = inhibition was 1.35% (inactive).

With `CN1C(=O)c2cccc3c(N)ccc(c23)C1=O`, the Potency was 3.36 µM (active).

As to `CCCCNC(=O)C1CCC(=O)N1CCc1ccccc1` (configuration not stated), the max response, negative = inhibition was -10.6% (inactive).

As to `CN(C)c1ccc(C(=S)N2CCN(C(=S)Nc3ccc(Cl)cc3)CC2)cc1`, the Potency was 6.7 µM (active).

Consider `COc1ccc(/C=C(\C#N)C(=O)OCC(=O)N(C)C2CCS(=O)(=O)C2)cc1` (configuration not stated), for which the max response, negative = inhibition was -10.5% (inactive).

As to `C[C@H]1CN([C@@H](C)CO)C(=O)c2cc(C3=CCCCC3)cnc2O[C@@H]1CN(C)C(=O)Cc1ccccc1`, the max response, negative = inhibition is -26.3% (inactive).

With `O=C(N/N=C\c1cccc(Br)c1)c1ccccc1-n1cccc1`, the max response, negative = inhibition is -3.78% (inactive).

As for `C=CCOc1ccc(/C=N/n2cncn2)cc1OC`, the max response, negative = inhibition is -1.5% (inactive).

On to `CSCCC(NC(=O)COc1ccccc1)C(=O)N1CCN(c2cccc(C(F)(F)F)c2)CC1` (configuration not stated), for which the max response, negative = inhibition is 10.8% (inactive).

As to `CCc1cccc(C)c1NC(=O)CSc1nnc(-c2ccco2)n1N`, the max response, negative = inhibition is -0.459% (inactive).

For the compound `Cc1ccc(OC(=O)CCC(=O)Nc2ccc(Br)cc2)cc1`, the max response, negative = inhibition is -3.3% (inactive).

Turning to `COC(=O)c1ccc2nc(-c3cccc(Br)c3)c(Cc3ccccc3C(F)(F)F)n2c1`, the max response, negative = inhibition was -0.95% (inactive).

As for `O=C(NNC(=S)Nc1ccccc1)c1cccc(S(=O)(=O)N2CCOCC2)c1`, the max response, negative = inhibition is 2.12% (inactive).
